Experimental findings from PubChem BioAssay (NCATS) are described below.

SMILES strings stand for the structures. Records with an inconclusive call do not appear. A number with no mark means an inactive call. Active and inactive are the calls of the source. The call rests on the fitted dose curve; in most records, active means well fitted inhibition curve with a large enough effect; inconclusive means small, poorly fitted or top-dose-only effect; inactive means no such curve, though single readings can be large or run the other way. Where a SMILES comes first, the peptide text is derived from it. The star is where a group is joined. AMC = Cc1cc(=O)oc2cc(N*)ccc12; Cbz = O=C(OCc1ccccc1)*; PhAc = O=C(Cc1ccccc1)*
On the % scale 0 is the no-effect control and ±100 the full control effect; potency means the concentration at half of the fitted maximal effect.

The test concerns Zika virus NS2B-NS3 protease (unlinked complex). As to the kind of experiment: Primary screen GU Rhodamine qHTS for Zika virus inhibitors: Unlinked NS2B-NS3 protease assay (AID 1347159). Further: nearly all actives have a fitted effect of over 60% in size. The note with it: Recombinant ZIKV NS2B-NS3 protease, Rhodamine110 substrate fluorescence; series mostly up to 107 µM; activity change, negative = inhibition: at the top concentration. In outline: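 Percent inhibition derives from the 15-min fluorescence change (ex 480, em 540 nm), normalized to no-enzyme and no-inhibitor wells. Reactions contained 25 nM NS2B-NS3 complex and 1.5 microM substrate in 10 mM Tris-HCl pH 8.0.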
(In general: Quantitative high-throughput screening tests each substance at several concentrations.)
In the case of `C[C@@H]1O[C@@H](O[C@H]2[C@H](O[C@H]3[C@H](O[C@H]4CC[C@@]5(C)C(CC[C@]6(C)C5CC=C5[C@@H]7CC(C)(C)C[C@@H](O)[C@]7(C)CC[C@]56C)[C@@]4(C)CO)O[C@H](C(=O)O)[C@@H](O)[C@@H]3O)O[C@H](C(=O)O)[C@H](O)[C@@H]2O)[C@H](O)[C@H](O)[C@H]1O` (stereo partly drawn), the “activity change, negative = inhibition” value was -27.9% [at 32.5 µM]. Take `C=CC(C)(O)CC/C=C(\C)COC1O[C@H](CO)[C@@H](O)[C@H](O)[C@H]1O` (stereo partly drawn): the Potency is 12.6 µM (active). Regarding `COc1cc(C(=O)OC[C@@]2(O)CO[C@@H](O[C@H]3[C@H](Oc4ccc(O)cc4)O[C@H](CO)[C@@H](O)[C@@H]3O)[C@@H]2O)cc(OC)c1O`, the “activity change, negative = inhibition” value is -6.83% [at 32.5 µM]. Regarding `O=C(O)CCc1ccc(NCc2cccc3c2CCCN3CCOc2ccccc2)cc1F`, the Potency is 3.16 µM (active). For the compound `O=C(OCC(O)CO[C@@H]1O[C@H](C(=O)O)[C@@H](O)[C@H](O)[C@H]1O)c1ccccc1` (stereo partly drawn), the “activity change, negative = inhibition” value was -29.8%.

Take `Cc1cc(-n2c(=O)[nH]c(=O)n(C)c2=O)ccc1Oc1ccc(SC(F)(F)F)cc1`: the Potency is 15.8 µM (active). For `C/C=C(\C)C1C(C)=CC2CCC(OS(=O)(=O)O)C(C)C2C1/C=C/C=C/C(=O)O` (stereo not drawn), the Potency is 8.91 µM (active). Still for that read-out and setting: for `CC1(C)CC[C@]2(C(=O)O)CC[C@]3(C)C(=CCC4[C@@]5(C)CC[C@H](O[C@H]6O[C@H](C(=O)O)[C@@H](O)[C@H](O[C@@H]7O[C@H](CO)[C@H](O)[C@H](O)[C@H]7O)[C@H]6O)C(C)(C)C5CC[C@]43C)[C@@H]2C1` (stereo partly drawn) the value was 8.91 µM (active). For `CCC(C)(C)C1CCc2c(sc(NC(=O)c3ccc(Br)cc3)c2C#N)C1` (stereo not drawn), the “activity change, negative = inhibition” value is 1.25%. Consider `CN1CCN(c2nc(-c3ccc(C(=O)NC4(C(=O)NCC#N)CCCCC4)cc3)cs2)CC1`, for which the “activity change, negative = inhibition” value is -7.55%. Take `CC(/C=C/C=C(\C)C(=O)O[C@@H]1O[C@H](CO[C@@H]2O[C@H](CO)[C@@H](O)[C@H](O)[C@H]2O)[C@@H](O)[C@H](O)[C@H]1O)=C\C=C\C=C(C)\C=C\C=C(/C)C(=O)O[C@@H]1C[C@](O)(C(=O)O)C[C@@H](O)[C@H]1OC(=O)/C=C/c1ccc(O)c(O)c1`: the Potency was 1.78 µM (active). As to `Cc1cc(=O)oc2cc(NC(=O)[C@H](CCC(=O)O)NC(=O)[C@H](CC(C)C)NC(=O)[C@H](CC(C)C)NC(=O)OCc3ccccc3)ccc12` (Cbz-Leu-Leu-Glu-{AMC}), the “activity change, negative = inhibition” value was -24.1%. On the same count and under the same terms, for `COc1cccc(C)c1C(=O)O[C@@H]1C[C@H](O[C@H]2[C@H](O)C[C@H](O[C@@H]3CCC[C@H]4[C@H]3C=C[C@@H]3CCCC/C=C/[C@H]5C=C(C(=O)O)[C@@H](C)C[C@@]56OC(=O)C(=C6O)OC(=O)[C@@]34C)O[C@@H]2C)O[C@H](C)[C@H]1O` the value was -28.3% [at 32.5 µM]. In the case of `C=C1CCC2C(C)(C)CC(O)CC2(C)C1CCC(C)CC(=O)O` (stereo not drawn), the Potency was 11.2 µM (active). Turning to `CC(C)C1C(OC(=O)/C=C/c2ccccc2)CC2(C)OC2CCC2(C)OC2C1O` (stereo not drawn), the “activity change, negative = inhibition” value was 3.23%. For the compound `COc1c(-c2ccc(O)cc2)cc(OC)c2c1oc1cc(O)c(OC3OC(CO)C(O)C3O)cc12` (stereo not drawn), the Potency is 15.8 µM (active). Regarding `C[C@@H]1C[C@@H](O)[C@@]2(CO)C(CO)=CCC[C@@H]2[C@@]12C[C@@H](c1ccoc1)OC2=O`, the “activity change, negative = inhibition” value was -12.7%. As to `C=C(C)[C@H]1CC[C@]2(C(=O)O)CC[C@]3(C)C(CCC4[C@@]5(C)CCC(=O)C(C)(C)C5CC[C@]43C)C12` (stereo partly drawn), the Potency is 7.08 µM (active). As to `CC1(C)Oc2ncnc(N)c2N=C1c1ccc(C2CCC(CC(=O)O)CC2)cc1` (stereo not drawn), the “activity change, negative = inhibition” value is -13.8%. Still for that read-out and setting: for `COc1ccnc2[nH]cc(C(=O)C(=O)N3CCN(C(=O)c4ccccc4)CC3C)c12` (stereo not drawn) the value was -29.7%; for `COc1ccc(CCC(=O)c2c(O)cc(O[C@@H]3O[C@H](CO)[C@@H](O)[C@H](O)[C@H]3O[C@@H]3O[C@@H](C)[C@H](O)[C@@H](O)[C@H]3O)cc2O)cc1O`, 0%. Same read-out and setting: then `CC1CCC2(C(=O)O)CCC3(C)C(=CCC4C5(C)CCC(O)C(C)(C(=O)O)C5CCC43C)C2C1(C)O` (stereo not drawn), with -25.7% [at 57.1 µM]. Turning to `COc1cc(C2Oc3c(OC)cc(CCCO)cc3C2CO)ccc1O` (stereo not drawn), the Potency was 39.8 µM (active).

As for `CC(C)c1ccc2c(c1)C(O)CC1C(C)(CO)CCCC21C` (stereo not drawn), the “activity change, negative = inhibition” value is -16.4%. Same read-out and setting: for `CC(C)[C@](O)(c1ccc2cc(OC(F)F)c(OC(F)F)cc2c1)c1cn[nH]n1` the value was -2.69%. Regarding `CC(=O)OC1CCC2(C)C(CCC3(C)C2CC=C2C4CC(C)(C)CCC4(C)CCC23C)C1(C)C(=O)O` (stereo not drawn), the Potency is 7.08 µM (active). Take `CC(C)CC(=O)O[C@@H]1O[C@H](CO)[C@@H](O[C@H]2O[C@H](C)[C@@H](N[C@H]3C=C(CO)[C@@H](O[C@H]4O[C@H](CO)[C@@H](O[C@H]5O[C@H](CO)[C@@H](O[C@H]6O[C@H](CO)[C@@H](O)[C@H](O)[C@H]6O)[C@H](O)[C@H]5O)[C@H](O)[C@H]4O)[C@H](O)[C@H]3O)[C@H](O)[C@H]2O)[C@H](O)[C@H]1O`: the “activity change, negative = inhibition” value is 6.1% [at 32.5 µM]. Turning to `CC1OC(OC2C(OC3C(O[C@H]4CC[C@@]5(C)C(CC[C@]6(C)C5CC=C5C7CC(C)(C)CC(O)[C@]7(C)CC[C@]56C)C4(C)C)OC(C(=O)O)C(O)C3O)OCC(O)C2O)C(O)C(O)C1O` (stereo partly drawn), the Potency is 7.94 µM (active). Turning to `COCc1c(O)c(C(=O)O)c(C)c2c1OC(=O)c1c(C)cc(O)c(CO)c1O2`, the Potency was 28.2 µM (active).

Take `O=C(NCCN1CCCC1)c1cc(-c2ccc(CN3CCOCC3)cc2)nc2ccc(F)cc12`: the “activity change, negative = inhibition” value is -28.3% [at 57.1 µM]. As to `C=C1CCC2C(C)(C)CC(O)CC2(C)C1CCC(C)CCOC(=O)CCC(=O)O` (stereo not drawn), the Potency was 2.51 µM (active). Take `CC1OC(O[C@@H]2[C@@H](O)[C@H](OC(=O)[C@]34CCC(C)(C)C[C@H]3C3=CCC5[C@@]6(C)CC[C@H](O[C@@H]7O[C@H](C(=O)O)[C@@H](O)[C@H](O[C@@H]8OC[C@@H](O)[C@H](O)[C@H]8O)[C@H]7O[C@@H]7O[C@H](CO)[C@H](O)[C@H](O)[C@H]7O)[C@@](C)(C=O)C6CC[C@@]5(C)[C@]3(C)C[C@H]4O)O[C@H](C)[C@@H]2OC2OC(C)C(OC3OCC(O)C(O)C3O)C(O)C2O)C(O)C(O)C1O` (stereo partly drawn): the activity change, negative = inhibition was 7.56% [at 19.1 µM]. Consider `CCOC(=O)CNC(=O)[C@@H]1CCCN1C(=O)Cc1ccccc1` (PhAc-Pro-Gly-OEt), for which the “activity change, negative = inhibition” value is 4.03%.

Regarding `CC1(C(=O)O)CCCC2(C)C3CC4C5CC3(CCC12)CC45C` (stereo not drawn), the Potency is 10 µM (active). On to `CC(C)(Oc1ccc(-c2nc3cc(Cl)ccc3s2)cc1)C(=O)O`, for which the Potency was 35.5 µM (active). Same read-out and setting: then `C=C1CCC2[C@@](C)(C(=O)O)CCC[C@@]2(C)[C@@H]1CCc1ccoc1` (stereo partly drawn), with 10 µM (active). As for `CC(=O)NCC1CN(c2ccc(-c3ccc(CNCc4cn[nH]n4)cc3)c(F)c2)C(=O)O1` (stereo not drawn), the “activity change, negative = inhibition” value is 53.3%.

As for `Cc1sc(C)c(C(=O)NC2(c3ccc(C(=O)O)cc3)CC2)c1Cc1ccc(C(F)(F)F)cc1`, the Potency was 17.8 µM (active).
